Only some compounds are listed: those with a hit (about 12% of all), similar ones and a draw of the others.
L3MBTL1 inh: blocks human L3MBTL1 | Q9Y468 | AlphaScreen L3MBTL1–H3K9me1 peptide binding | Potency, µM (top dose mostly 57.1 µM), for inactives: at the top dose activity, negative = inhibition, actives largely listed as inhibitors | 230,000 compounds, 0.66% hits; also: % is scaled to controls: 0 for no effect and ±100 for the full control effect; nearly all actives have a fitted effect of over 60% in size
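L3MBTL1 (50 nM) pre-complexed 30 min with biotinylated H3(1-15)K9me1 peptide (75 nM), then compounds added for 30 min at room temperature; AlphaScreen streptavidin donor/nickel chelate acceptor beads (10 ug/mL final) read after 30 min dark incubation.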
JMJD2A Tudor inh: inhibitors of human JMJD2A Tudor domain | O75164 | AlphaScreen JMJD2A-Tudor / H3K4me3 peptide binding | Potency, µM (top dose mostly 114 µM), for the others: at the top dose activity change, negative = inhibition, most hits filed as inhibitors | 390,000 compounds, 4.4% hits | AID 504339; also: % is scaled to controls: 0 for no effect and ±100 for the full control effect; nearly all actives have a fitted effect of over 50% in size
Sfp PPTase inh: blocks B. subtilis Sfp PPTase activity; Biochemical Sfp PPTase activity, qHTS; AID 1490; Potency, µM, without a hit: largest response in the series, negative = inhibition, hits mostly inhibitors; 310,000 compounds, 3.5% hits; Q9F4F7;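 also: the enzyme is Sfp with the accession as filed and its product quenches rhodamine fluorescence; 0% = enzyme reaction without inhibitor and -100% = no enzyme wells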
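Sfp 15 nM + cpd, 15 min RT; start w/ rhodamine-CoA 5 uM, BHQ-2-YbbR 12.5 uM (final); 50 mM Hepes pH 7.6, 10 mM MgCl2, 0.01% NP-40, 0.01% BSA; read 525/598 nm at 0 and 30 min.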
G9a inh: inhibitors of human histone lysine methyltransferase G9a; G9a H3K9 monomethylation, AlphaScreen, 2 h; Potency, µM (highest dose often 102 µM), without a hit: top-dose activity, negative = inhibition, hits mostly inhibitors; 350,000 compounds, 8.8% hits; also: % is scaled to controls: 0 for no effect and ±100 for the full control effect; nearly all actives have a fitted effect of over 75% in size
Target sequence (Q96KQ7 913-1193 limits assumed): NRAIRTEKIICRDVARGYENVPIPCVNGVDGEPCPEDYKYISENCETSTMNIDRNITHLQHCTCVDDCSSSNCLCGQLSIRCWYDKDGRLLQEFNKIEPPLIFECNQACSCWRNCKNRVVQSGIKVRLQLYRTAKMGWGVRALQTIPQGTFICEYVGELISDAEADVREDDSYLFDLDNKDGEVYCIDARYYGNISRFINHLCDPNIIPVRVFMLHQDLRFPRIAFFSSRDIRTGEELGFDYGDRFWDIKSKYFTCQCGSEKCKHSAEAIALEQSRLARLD
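Enzyme 20 nM + cpd, 15 min RT; add b-H3K9 pep 500 nM / SAM 20 uM; 2 h RT; anti-H3K9me1 Ab 0.5 ug/mL + SA donor / anti-rabbit acceptor beads 20 ug/mL each, 10 min; AlphaScreen read.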
HP1b binding inh: HP1-beta chromodomain-methylated histone interaction inhibition; 390,000 compounds, 0.56% hits; Potency, µM (titrated, usually from 114 µM), inactives show top-dose activity change, negative = inhibition, most hits filed as inhibitors; AlphaScreen HP1-beta / biotin-H3K9me3 peptide binding; P83916; also: nearly all actives have a fitted effect of over 70% in size
Target sequence (P83916 whole entry, looked up): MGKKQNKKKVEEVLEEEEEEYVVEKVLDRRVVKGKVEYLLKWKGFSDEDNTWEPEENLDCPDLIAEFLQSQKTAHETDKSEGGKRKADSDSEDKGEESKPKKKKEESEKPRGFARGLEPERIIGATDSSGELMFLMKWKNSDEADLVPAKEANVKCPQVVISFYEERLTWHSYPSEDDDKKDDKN
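Compound inhibition of the preformed complex between 50 nM HP1-beta and 50 nM biotinylated H3K9me3 peptide was read by AlphaScreen. Buffer was PBS pH 7.4 with 0.01% Tween-20. Incubations ran 30 min at room temperature, with 10 ug/mL donor/acceptor beads.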
BAZ2B block: blocks human BAZ2B | 360,000 compounds, 4.4% hits | Potency, µM (series often up to 114 µM), for inactives: top-dose activity change, negative = inhibition, usual class: inhibitors | AID 504333 | Q9UIF8 | AlphaScreen BAZ2B-H3K14Ac peptide displacement; also: % is scaled to controls: 0 for no effect and ±100 for the full control effect; nearly all actives have a fitted effect of over 60% in size
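Inhibition is scored as reduced AlphaScreen emission. The BAZ2B/b-H3(5-23)K14Ac complex (50 nM each) in PBS pH 7.4, 0.01% Tween-20 meets compound (up to 110 uM) for 30 min at RT before bead addition.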
The depositor's hits bear a star; ? = inconclusive; · = no result shown; [ ] = remark or other dose. Calls follow the shape of the dose curve; as a rule, active = well fitted curve in the direction sought with a large enough effect; inconclusive = small, poorly fitted or top-dose-only effect, or another doubt; inactive = no such curve, though single readings can be large; an effect the other way counts as inactive or inconclusive. Potency is read from the fitted curve at half-maximal effect.

SMILES | L3MBTL1 inh | JMJD2A Tudor inh | Sfp PPTase inh | G9a inh | HP1b binding inh | BAZ2B block
CC(=O)Nc1ccc(-c2csc(NCc3ccco3)n2)cc1 | 13% | ? | 15% | 10µM* | -28% | -33%
O=[N+]([O-])c1ccccc1/C=N/n1c(-c2ccccc2)n[nH]c1=S | -6% | 8.9µM* | -13% | · | -28% | ?
Cn1ccc2c(OCC(=O)Nc3cc(C(F)(F)F)ccc3Cl)cccc2c1=O | · | -20% | · | 7%[59 µM] | 9% | -15%
CCCCCc1ccc(OCCOCCn2c[n+](C)c3ccccc32)c(CCCCC)c1 | · | ? | 50µM* | -10% | 7% | -11%
CCOC(=O)N/N=C(C)/C=C/c1ccccc1 | 7% | -6% | 17% | 19%[59 µM] | 29% | 0%
COc1ccc(OC)c(CNC(=O)Nc2cn(CC(C)C)c(=O)c3ccccc23)c1 | · | ? | · | ? | 2% | 2%[57.1 µM]
CCOC(=O)c1cc(S(=O)(=O)N2CCN(c3cccc(OC)c3)CC2)[nH]n1 | · | -31% | · | ? | 9%[57 µM] | ?
COc1ccc2c(c1)c1c(c(=O)n(-c3ccccc3C)c(=O)n1CC(=O)N1CCCC1)n2C | · | 3% | · | -35%[59 µM] | 35% | -6%
COc1ccc(C2/C=C\CN(CC(C)C)C(Cc3ccccc3)C(=O)N2Cc2ccc(F)cc2)cc1 (stereo not drawn) | · | -6% | 4% | · | 49% | ·
CSc1ccc(-c2sc(Nc3ccccc3)n[n+]2-c2ccccc2)cc1 | -12% | 56µM* | ? | 35µM* | -27% | 45µM*
CCOC(=O)c1ccccc1NC(=O)COc1ccccc1-c1nnc(-c2ccccc2)o1 | · | -10% | · | 21%[59 µM] | 14% | -16%
CCc1ccccc1NC1=NCC(=O)N1Cc1ccc(OC)cc1 | -8% | -13% | 10% | 45µM* | 50% | ?
CCOc1ccc(S(=O)(=O)NCCC(=O)N2CCN(c3ccc(OC)cc3)CC2)cc1 | -8% | ? | 10% | 45µM* | ? | ?
Cn1nnnc1SCC(=O)c1cccs1 | 2% | -3% | 45µM* | ? | 64% | 1%
NC(=O)C1CCN(c2nc(-c3cccnc3)cs2)CC1 | 3% | 79µM* | · | -4%[12.7 µM] | 38% | -3%
CC1(C)CC(=O)C2=C(C1)OC(N)=C(C#N)C2c1cccs1 (stereo not drawn) | 1% | 7% | 10% | 4% | 26% | -1%
CCOC(=O)c1scc(-c2ccccc2)c1S(=O)(=O)N1CCN(c2ccccc2OC)CC1 | · | -18% | · | -6%[59 µM] | -1% | -37%
COc1ccc2[nH]cc(S(=O)(=O)c3ccc(C(C)C)cc3)c(=O)c2c1 | · | -15% | 7% | -5% | 25% | 12%
CC(O)CCC(=O)NCCNC(=O)CCC(C)O (stereo not drawn) | -1% | 28µM* | 1% | 12%[59 µM] | -12% | 8%
CCCC(=O)N1CCN(c2nc3ccc(F)cc3s2)CC1 | · | 3% | · | 9%[59 µM] | 17% | -1%
O=Cc1ccc(-c2ccc(C(=O)O)cc2)o1 | · | -16% | -14% | · | -12% | -15%
CCCCCc1ccc(OCCC[n+]2ccccc2)c(CCCCC)c1 | 43% | -16% | 16µM* | · | -7% | -5%
COC(=O)CN1CCN(C(=O)c2ccco2)CC1 | · | 16% | -20% | · | 38% | -12%
COc1ccc(NC(=O)CCCSc2nc(-c3ccco3)cc(C(F)(F)F)n2)cc1 | · | 1% | · | 9%[59 µM] | 27% | -1%
COc1ccc(C(=O)Nc2nnc(C(C)C)s2)cc1OC | · | 12% | · | 8%[59 µM] | 7% | 3%
SMILES | L3MBTL1 inh | JMJD2A Tudor inh | Sfp PPTase inh | G9a inh | HP1b binding inh | BAZ2B block
O=C(O)c1ccc(NC(=S)NC(=O)c2cccnc2)cc1 | -3% | -2% | -27% | 79µM* | -16% | -5%
O=C(CC1CCOCC1)Nc1ccc(Cl)c(Cl)c1 | 2% | 0% | -3% | 40µM* | 26% | -15%
CC(Sc1nc(NC(C)(C)C)nc(N(C)C)n1)C(=O)Nc1ccccc1 (stereo not drawn) | · | -12% | 2% | 11%[59 µM] | 14% | -4%
O=C(CN1CCN(c2nc(-c3ccc(F)cc3)cs2)CC1)NCc1ccc2c(c1)OCO2 | ? | ? | -29% | 40µM* | -22% | ?
Cc1cccc(N=N/C(=C\O)C(=O)c2cccs2)c1 | ? | 25µM* | -23% | 28µM* | ? | 11µM*
CCOC(=O)c1c(C)[nH]c(N=Nc2ccccc2)c1C | · | 56µM* | -24% | 40µM* | 40µM* | 35µM*
CCCCN(CC)CCCNC(=O)CCN1N=C(c2ccc(OC)cc2)CCC1=O | · | -2% | · | 2%[59 µM] | -6% | 8%
Cc1cccc(OCc2nc(CC(=O)Nc3ccc(Cl)cc3)cs2)c1 | · | -4% | · | 5%[59 µM] | 38% | -27%
C#CCOCCOCCOCCNc1nc(N2CCN(C(=O)C(Cc3ccc(O)cc3)n3cc(C(N)C(C)CC)nn3)CC2)nc(N2CCN(C(=O)C(Cc3ccc(O)cc3)n3cc(C(N)C(C)CC)nn3)CC2)n1 (stereo not drawn) | ? | 35µM* | -3% | ? | 36% | 50µM*
COc1ccc(NC(=O)Nc2ccccc2SC)cc1 | 2% | -9% | -10% | 50µM* | 29% | -14%
CN(C)c1ccc(NC(N)=S)cc1 | -8% | -32% | -20% | 10µM* | -1% | ?
CCOC(=O)C1CCN(Cc2ccc(F)c(Br)c2)CC1 | 4% | 3.2µM* | -7% | ? | -50% | 50µM*
Cc1cccc(N2C(=O)CC(SC(=Nc3ccccc3)Nc3ccccc3)C2=O)c1 (stereo not drawn) | 1% | -23% | 8% | 9%[59 µM] | 30% | 10%
COc1ccc(NC(=O)NCCN2CCc3ccccc3C2)cc1 | -2% | 20µM* | -9% | ? | 16% | 2%
Clc1cc(Cl)cc(C2=N[C@@H](Cc3ccccc3)CO2)c1 | · | · | 6% | 87% | · | ·
O=c1oc2ccc(Cl)cc2cc1-c1nc(-c2cccs2)no1 | · | ? | · | 0%[59 µM] | 3% | -13%
COc1ccc2[nH]c(=O)c(CNc3ccc(C)cc3C)cc2c1 | -8% | -32% | 45µM* | 20µM* | -17% | -23%
